Entries with a potency or affinity are not part of this list. Calls of active or inactive are those of the source.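 How the source made its calls: active means viability loss whose fitted half-maximal concentration is at most twice the top valid tested dose; inconclusive means flat curve with 30 to 70% loss, or poor fit; inactive means the rest.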
Test: HepG2 cell cytotoxicity, dose response, cytotoxicity control, ATP luminescence, cherry-pick, set 6 (AID 1053125);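 further: negative values mean loss of viability signal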
Settings: HepG2 viability, ATP luminescence (CellTiter-Glo), 72 h; series mostly up to 26 µM; activity change, negative = cytotoxicity: at the top concentration

Compound | activity change, negative = cytotoxicity
COc1ccc(S(=O)(=O)N2CCCC2CNC(=O)C(=O)NC2CCCC2)cc1 (stereo not given) | -7.24% (inactive)
CN1c2ccc(Cl)cc2C(=O)NC1C1CC=CCC1 (stereo not given) | -1.75% (inactive)
CC1CCN(S(=O)(=O)N2CCC(C(=O)NC3CCCC3)CC2)CC1 | -3.91% (inactive)
COc1ccc(C2C(C#N)=C(N)Oc3cc(O)ccc32)cc1Cl (stereo not given) | -4.61% (inactive)
CCCn1c(=N)c(S(=O)(=O)c2ccccc2)cc2c(=O)n3ccccc3nc21 | -9.82% (inactive)
C[C@H](NC(=O)c1nc[nH]c1C(=O)N[C@@H](Cc1ccccc1)C(=O)OC(C)(C)C)C(=O)OCc1ccccc1 | 1.48% (inactive)
NC(=O)c1cc([N+](=O)[O-])ccc1NCc1cccnc1 | 17.7% (inactive)
Cc1c(C(=O)NCc2ccc(Cl)c(Cl)c2)sc(=O)n1Cc1cccc(F)c1 | -9.25% (inactive)
COC(=O)C1=CN(C)C=C(C(=O)OC)C1c1ccccc1Cl | -5.6% (inactive)
CC(C)N1CCc2c(sc(NC(=O)Cc3ccccc3)c2C#N)C1 | 8.38% (inactive)
O=c1oc2c(CN3CCCCC3)c(O)ccc2cc1-c1nc2ccccc2[nH]1 | -10.6% (inactive)
CCOC(=O)c1c2ccc(OCC(=O)NN)cc2n2ccccc12 | -9.3% (inactive)
CCOc1ccc(C2C(C#N)=C(N)Oc3cc(O)ccc32)cc1OCC (stereo not given) | 10% (inactive)
Cc1cccn2c(=O)c3cc(C(=O)NCCN4CCOCC4)c(=N)n(CCc4ccccc4)c3nc12 | 1.54% (inactive)
CCN1C=C(C(=O)OC)C(c2cccc(OC)c2OC)C(C(=O)OC)=C1 | 3.47% (inactive)
N=c1oc2cc(O)ccc2cc1C(=O)Nc1nc2ccccc2s1 | -0.66% (inactive)
COc1c(Cl)cc(-c2noc(C)c2C(=O)NCc2ccc3c(c2)OCO3)cc1Cl | -5.56% (inactive)
CC(=O)c1cccc(-c2ccnc3c2CC(C(=O)NCc2ccc(F)c(F)c2)O3)c1 (stereo not given) | 2.47% (inactive)

Compound | activity change, negative = cytotoxicity
CC(C)CCN1C(=O)c2cccc3c(N)ccc(c23)C1=O | 27.9% (inactive)
CCCOc1ccc(NC(=O)c2c(-c3ccccc3)noc2C)cc1 | -6.96% (inactive)
O=C(O)c1cccc(Nc2nc(-c3cc4ccccc4oc3=O)cs2)c1 | 1.67% (inactive)
Cc1cccn2c(=O)c3cc(C(=O)NCCN4CCOCC4)c(=N)n(Cc4ccc(F)cc4)c3nc12 | 22.3% (inactive)
CN1CCN(c2nc3ccccn3c(=O)c2/C=C(\C#N)S(=O)(=O)c2ccccc2)CC1 | 1.83% (inactive)
CCOCCCNc1nc2nc3ccc(C)cn3c(=O)c2cc1C(=O)NCC1CCCO1 (stereo not given) | -3.61% (inactive)
[O-]/[N+](=C/c1ccccc1)c1ccccc1 | 18.8% (inactive)
Fc1ccc(-c2nc3ccccn3c2NCc2ccc3c(c2)OCO3)cc1 | -7.07% (inactive)
CCC(C)NC(=S)N1CCN(Cc2ccc3c(c2)OCO3)CC1 (stereo not given) | 8.46% (inactive)
CC(=O)Oc1ccc(C(=O)Nc2cc(C)on2)cc1 | -19.6% (inactive)
CCN(CC)c1ccc2cc(S(=O)(=O)c3ccc(Cl)cc3)c(=O)oc2c1 | -11.5% (inactive)
CC(=O)c1cc2ccc(O)cc2oc1=O | -4.29% (inactive)
O=C(O)c1[nH]c2ccccc2c1C(c1cc(Br)ccc1O)c1c(C(=O)O)[nH]c2ccccc12 | -3.21% (inactive)
O=C(O)c1ccc(N/N=C/c2ccc(-c3ccccc3Cl)o2)cc1 | -1.29% (inactive)
O=C(COC(=O)c1cc(S(=O)(=O)N2CCCCC2)ccc1N1CCOCC1)c1ccccc1Cl | -11.1% (inactive)
Cc1nc(CCNC(=O)Cc2ccc(Cl)cc2)cs1 | -1.48% (inactive)
Clc1ccccc1C1=CC(c2ccco2)n2ncnc2N1 (stereo not given) | -9.12% (inactive)
